For 20 molecules, growth inhibition, inhibition and outcome results are on record in PubChem BioAssay.

The nature of assay [1]: antimalarial activity against Dd2 strain (AID 2302;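 active means growth inhibition above 50% at the single 2 µM test dose, taken to imply half-maximal potency below 2 µM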;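 further: 0% = DMSO untreated growth and 100% = chloroquine plus artemisinin killed control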). The conditions noted are these: P. falciparum Dd2 in RBCs, LDH growth readout, 72 h; at 2 µM; hits give high values.
Assay [2] in a line: human hepatoma cell viability loss – ATP luminescence, cytotoxicity control for P. falciparum antimalarial project, primary screen (AID 2303;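 active means inhibition above 50%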;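 further: 0% = DMSO wells and 100% = digitonin-killed cells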). To be noted: HepG2 viability, 24-48 h, at 10 µM, hits give high values.
Assay [3] has as its target L-lactate dehydrogenase (Plasmodium falciparum (isolate CDC / Honduras)) (UniProt Q27743). As to the kind of experiment: PfLDH activity inhibition – cell lysate, 3D7 strain, counter-screen for P. falciparum growth inhibition project (AID 2304).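 Further: 0% = vehicle and 100% = reference inhibitor.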 To be noted: P. falciparum 3D7 crude extract, LDH APAD/NBT absorbance; at 2 µM; hits give high values.
The nature of assay [4]: inhibition of 3D7 malaria parasite growth – strain 3D7 (AID 2306).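 Further: 0% = DMSO wells and 100% = chloroquine plus artemisinin control wells.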 The conditions noted are these: P. falciparum 3D7 erythrocytic growth, LDH absorbance, 72 h; at 2 µM; hits give high values.
Assay [5] addresses Calcium-dependent protein kinase 1 (Plasmodium falciparum (isolate 3D7)) (UniProt P62344). Put plainly: PfCDPK1 kinase inhibitors, biochemical, TCAMS library (AID 1159585; cut-off not given, nearly all actives have IC50 up to about 0.98 µM;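 further: inhibitors leave more ATP so luminescence rises with inhibition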). The conditions noted are these: recombinant PfCDPK1, Kinase-Glo ATP depletion luminescence. In general terms: In Kinase-Glo more light means more ATP remaining.
Assay [6] addresses Plasmodium falciparum protein kinase 6 (PK6, PF3D7_1337100) (UniProt Q8IDW1). As to the kind of experiment: PfPK6 kinase inhibitors, biochemical, TCAMS library (AID 1159586). The conditions noted are these: recombinant PfPK6, Kinase-Glo ATP depletion luminescence.
The target of assay [7] is Protein kinase 7 (PK7), Plasmodium falciparum 3D7 (PF3D7_0213400) (UniProt Q7YTF7). As to the kind of experiment: inhibition of Plasmodium PK7 catalytic activity – biochemical, TCAMS antimalarial set, Kinase-Glo luminescence (AID 1159587). To be noted: recombinant PfPK7, Kinase-Glo ATP depletion luminescence.
Assay [8] addresses Calcium-dependent protein kinase 4 (Plasmodium falciparum (isolate 3D7)) (UniProt Q8IBS5). Put plainly: PfCDPK4 kinase inhibitors, biochemical, TCAMS library (AID 1159588; cut-off not given, nearly all actives have IC50 up to about 0.91 µM). The conditions noted are these: recombinant PfCDPK4, Kinase-Glo ATP depletion luminescence.

A word on the inhibition: it is the relative decrease from the control value, in per cent.

A number with no mark means an inactive call. For some of these results: Entries with a potency or affinity are not part of this list. Calls of active or inactive are those of the source. Unless noted, how the calls were made is not given here.

Chain of Protein kinase 7 (PK7), Plasmodium falciparum 3D7 (PF3D7_0213400) (Q7YTF7 1-343): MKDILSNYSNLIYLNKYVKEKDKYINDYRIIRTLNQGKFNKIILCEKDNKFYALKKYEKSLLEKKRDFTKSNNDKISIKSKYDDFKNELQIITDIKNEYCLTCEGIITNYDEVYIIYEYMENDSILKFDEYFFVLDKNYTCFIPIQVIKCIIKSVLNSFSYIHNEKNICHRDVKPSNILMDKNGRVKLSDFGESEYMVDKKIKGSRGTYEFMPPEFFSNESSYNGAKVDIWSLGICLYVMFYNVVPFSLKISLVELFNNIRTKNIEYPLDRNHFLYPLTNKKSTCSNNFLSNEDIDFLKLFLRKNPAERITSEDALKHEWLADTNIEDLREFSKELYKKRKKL
Chain of Calcium-dependent protein kinase 1 (Plasmodium falciparum (isolate 3D7)) (P62344 whole entry, looked up): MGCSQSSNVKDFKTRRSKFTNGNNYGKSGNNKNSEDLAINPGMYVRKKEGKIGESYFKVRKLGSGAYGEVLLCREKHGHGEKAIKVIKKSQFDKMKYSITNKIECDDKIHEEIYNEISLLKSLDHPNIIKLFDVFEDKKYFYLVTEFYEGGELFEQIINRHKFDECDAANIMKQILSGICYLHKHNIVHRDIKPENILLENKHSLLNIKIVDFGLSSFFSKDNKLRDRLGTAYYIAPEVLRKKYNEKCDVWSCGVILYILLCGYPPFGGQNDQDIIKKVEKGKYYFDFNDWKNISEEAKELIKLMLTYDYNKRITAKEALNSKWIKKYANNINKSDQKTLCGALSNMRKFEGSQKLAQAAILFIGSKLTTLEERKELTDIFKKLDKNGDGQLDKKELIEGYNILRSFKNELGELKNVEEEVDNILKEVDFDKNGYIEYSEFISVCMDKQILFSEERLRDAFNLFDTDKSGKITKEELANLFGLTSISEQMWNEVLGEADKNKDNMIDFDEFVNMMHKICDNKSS
Chain of Plasmodium falciparum protein kinase 6 (PK6, PF3D7_1337100) (Q8IDW1 1-305): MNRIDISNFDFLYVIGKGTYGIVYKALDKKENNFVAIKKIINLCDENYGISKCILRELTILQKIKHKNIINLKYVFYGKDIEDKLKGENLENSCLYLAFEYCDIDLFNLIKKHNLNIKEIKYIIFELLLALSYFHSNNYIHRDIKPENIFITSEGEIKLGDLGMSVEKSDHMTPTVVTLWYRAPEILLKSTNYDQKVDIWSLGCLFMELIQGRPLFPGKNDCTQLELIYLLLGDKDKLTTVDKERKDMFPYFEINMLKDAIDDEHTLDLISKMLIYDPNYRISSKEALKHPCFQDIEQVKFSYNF
Chain of Calcium-dependent protein kinase 4 (Plasmodium falciparum (isolate 3D7)) (Q8IBS5 whole entry, looked up): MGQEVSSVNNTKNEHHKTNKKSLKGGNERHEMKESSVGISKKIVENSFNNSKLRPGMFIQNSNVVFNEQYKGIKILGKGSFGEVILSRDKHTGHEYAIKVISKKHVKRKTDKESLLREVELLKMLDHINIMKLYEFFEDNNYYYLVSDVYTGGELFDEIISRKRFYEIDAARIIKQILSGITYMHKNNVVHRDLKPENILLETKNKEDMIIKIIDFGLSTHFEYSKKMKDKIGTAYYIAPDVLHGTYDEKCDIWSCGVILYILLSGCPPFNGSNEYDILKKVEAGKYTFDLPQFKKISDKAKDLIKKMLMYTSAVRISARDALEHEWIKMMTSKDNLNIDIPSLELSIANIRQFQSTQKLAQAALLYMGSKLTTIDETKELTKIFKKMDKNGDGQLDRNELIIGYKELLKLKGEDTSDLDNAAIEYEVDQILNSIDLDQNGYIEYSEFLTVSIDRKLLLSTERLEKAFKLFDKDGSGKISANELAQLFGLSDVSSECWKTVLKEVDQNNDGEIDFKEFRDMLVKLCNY
Chain of L-lactate dehydrogenase (Plasmodium falciparum (isolate CDC / Honduras)) (Q27743 whole entry, looked up): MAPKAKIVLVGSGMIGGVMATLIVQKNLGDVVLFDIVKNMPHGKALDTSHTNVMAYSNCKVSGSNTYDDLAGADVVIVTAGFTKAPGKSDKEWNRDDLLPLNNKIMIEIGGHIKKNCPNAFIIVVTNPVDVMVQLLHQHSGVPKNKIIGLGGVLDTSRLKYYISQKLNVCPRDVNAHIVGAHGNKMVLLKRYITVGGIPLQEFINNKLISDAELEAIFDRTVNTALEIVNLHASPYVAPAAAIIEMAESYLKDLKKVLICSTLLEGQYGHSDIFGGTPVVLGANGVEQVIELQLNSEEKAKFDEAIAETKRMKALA

For `COc1ccc2nccc([C@@H](O)CN3CCC(NS(=O)(=O)c4cc(Br)c(Br)s4)CC3)c2c1`, the growth inhibition is 36% in assay [1] and 92% (active) in assay [4]. Further, the inhibition in assay [2] is 14%; in assay [3], -2%. Also, the result in assay [5], in assay [6], in assay [7] and in assay [8] was inactive.
`Cc1cccc2[nH]c(-c3ccc(-c4ccc(NC(=O)C(=O)c5cccn5C)cc4)cc3)nc12`: the growth inhibition in assay [1] is 15%; in assay [4], 95% (active). Besides, the values for the inhibition in assay [2] and in assay [3] were 40% and 8%, respectively. For the same molecule, the result in assay [5], in assay [6], in assay [7] and in assay [8] was inactive.
For `CC(=O)Nc1ccc(C(=O)Nc2ccc(-c3csc(-c4nc5ccccc5[nH]4)c3)cc2)cn1`, the growth inhibition is -2% in assay [1] and 93% (active) in assay [4]. For the same molecule, the inhibition in assay [2] is 11%; in assay [3] it was -3%. For the same molecule, the outcome in assay [5], in assay [6], in assay [7] and in assay [8] was inactive.
For the molecule `CCOc1ccc2nc(C)cc(NN=Cc3ccc(Cl)cc3)c2c1`, the growth inhibition in assay [1] and in assay [4] was 100% (active) throughout. The results for the inhibition in assay [2] and in assay [3] were 0% and 5%, respectively. Besides, the outcome in assay [5], in assay [6], in assay [7] and in assay [8] was inactive.
Consider `COc1cccc(CNC(=O)[C@H]2CNCCN2C(=O)CCCc2ccccc2)c1`, for which the growth inhibition was 95% (active) in assay [1] and 91% (active) in assay [4]. In addition, the values for the inhibition in assay [2] and in assay [3] were 56% (active) and 2%, respectively. For the same molecule, the result in assay [5], in assay [6], in assay [7] and in assay [8] was inactive.
`Cc1cnc(NCCc2ccc(F)cc2)nc1NCCC(=O)Nc1ccccc1`: the growth inhibition in assay [1] is 17%; in assay [4], 89% (active). Besides, the inhibition was 3% in assay [2] and 6% in assay [3]. Moreover, the outcome in assay [5], in assay [6], in assay [7] and in assay [8] was inactive.
In the case of `CC1(C)N=C(NC(=O)Nc2ccc([N+](=O)[O-])cc2)N=C(N)N1OCc1cccc2ccccc12`, the growth inhibition in assay [1] was 21%; in assay [4], 97% (active). Besides, the inhibition in assay [2] is 35%; in assay [3] it was -3%. Also, the result in assay [5], in assay [6], in assay [7] and in assay [8] was inactive.
Take `Cc1cc(N)ncc1-c1ccc(NC(=O)Nc2cc(C(F)(F)F)ccc2F)cc1`: the growth inhibition is 23% in assay [1] and 100% (active) in assay [4]. The inhibition in assay [2] is 15%; in assay [3], 3%. For the same molecule, the outcome in assay [5], in assay [6], in assay [7] and in assay [8] was inactive.
On to `CCCN1CCC=C(c2cccc(Nc3nccc(Nc4cc(OC)ccc4C)n3)c2)C1`, for which the values for the growth inhibition in assay [1] and in assay [4] were 35% and 88% (active), respectively. Also, the values for the inhibition in assay [2] and in assay [3] were 15% and -1%, respectively. Besides, the result in assay [5], in assay [6], in assay [7] and in assay [8] was inactive.
Consider `CCCC(C)NC[C@@H](O)[C@H](Cc1ccccc1)NC(=O)c1cc(C2CCCC2)cc(N2CCCCS2(=O)=O)c1` (stereo not given in full), for which the figures for the growth inhibition in assay [1] and in assay [4] were 99% (active) and 98% (active), respectively. The inhibition is 8% in assay [2] and 3% in assay [3]. For the same molecule, the outcome in assay [5], in assay [6], in assay [7] and in assay [8] was inactive.
`CCN(CCN(C)C)Cc1ccc(-c2ccc(NS(=O)(=O)c3cccc4cccnc34)cc2)cc1`: the growth inhibition is 57% (active) in assay [1] and 91% (active) in assay [4]. The values for the inhibition in assay [2] and in assay [3] were 16% and 1%, respectively. The outcome in assay [5], in assay [6], in assay [7] and in assay [8] was inactive.
As for `CCN(CC)CCOC(=O)c1ccc(NC(=O)c2cc(-c3ccc(C)cc3)nc3ccccc23)cc1`, the growth inhibition in assay [1] was 12%; in assay [4], 97% (active). The inhibition was 22% in assay [2] and -4% in assay [3]. Besides, the result in assay [5], in assay [6], in assay [7] and in assay [8] was inactive.
`COc1cccc(CNC[C@@H](O)[C@H](Cc2ccccc2)NC(=O)c2cc(C(C)C)cc(N3CCCC3=O)c2)c1`: the growth inhibition in assay [1] was 61% (active); in assay [4] it was 95% (active). Further, the figures for the inhibition in assay [2] and in assay [3] were 1% and -4%, respectively. Besides, the result in assay [5], in assay [6], in assay [7] and in assay [8] was inactive.
Turning to `COc1cccc(NC(=O)Nc2ccc(Nc3nc(C)cc(N4CCCC4)n3)cc2)c1`, the growth inhibition in assay [1] is 100% (active); in assay [4] it was 101% (active). Besides, the inhibition is 28% in assay [2] and -1% in assay [3]. Besides, the outcome in assay [5], in assay [6], in assay [7] and in assay [8] was inactive.
Take `CC1Cc2ccccc2N1S(=O)(=O)c1cc(OCC(F)(F)F)ccc1OCC(F)(F)F` (stereo not given): the values for the growth inhibition in assay [1] and in assay [4] were 95% (active) and 96% (active), respectively. Also, the values for the inhibition in assay [2] and in assay [3] were 10% and 0%, respectively. Besides, the outcome in assay [5], in assay [6], in assay [7] and in assay [8] was inactive.
With `COc1ccc2nccc([C@@H](O)CN3CCC(NC(=O)/C=C/c4ccc(Cl)c(C(F)(F)F)c4)CC3)c2c1`, the growth inhibition in assay [1] is 89% (active); in assay [4], 102% (active). Further, the inhibition in assay [2] was 11%; in assay [3] it was -4%. For the same molecule, the outcome in assay [5], in assay [6], in assay [7] and in assay [8] was inactive.
In the case of `NC(N)=NC(=O)Nc1cc(Cl)c(Cl)c(Cl)c1`, the growth inhibition in assay [1] is 100% (active); in assay [4], 101% (active). For the same molecule, the inhibition in assay [2] is -2%; in assay [3] it was 6%. Also, the outcome in assay [5], in assay [6], in assay [7] and in assay [8] was inactive.
Regarding `Cc1cc(NCCCCCCN)nc(Nc2ccc(Cl)cc2)n1`, the growth inhibition in assay [1] is 26%; in assay [4], 100% (active). The inhibition in assay [2] is 25%; in assay [3], 1%. Further, the outcome in assay [5], in assay [6], in assay [7] and in assay [8] was inactive.
For the molecule `Cc1cccc(CN2CCCN(Cc3ccc(C(=O)Nc4ccc(C(C)(C)C)cc4)cc3)CC2)c1`, the growth inhibition in assay [1] is 4%; in assay [4] it was 97% (active). Further, the figures for the inhibition in assay [2] and in assay [3] were 57% (active) and -7%, respectively. Also, the result in assay [5], in assay [6], in assay [7] and in assay [8] was inactive.
In the case of `O=C(NCCCc1ccccc1)c1csc(C2CCCN(C(=O)c3ccc(O)c(-c4ccccc4)c3)C2)n1` (stereo not given), the growth inhibition in assay [1] and in assay [4] was 97% (active) throughout. Moreover, the inhibition in assay [2] and in assay [3] was 5% throughout. Besides, the outcome in assay [5], in assay [6], in assay [7] and in assay [8] was inactive.
